Bioassay records from PubChem BioAssay.
M1 ag parental = counter-screen for M1 agonists: effect in parental CHO-K1 cells; Fluo-8 calcium fluorescence; scaled to maximal ATP response, vehicle zero; activation, % at 3 µM; hit rate 0.48% among 360,000; AID 602248; in the data active means activation above about 15%;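 further: untransfected CHO-K1 host cells lacking M1 receptor as counterscreen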
M1 antag = human CHRM1 antagonism; P11229; CHO-K1 hM1, Fluo-8 calcium fluorescence, ACh EC80 antagonist; inhibition, % at 3 µM; hit rate 1.3% among 360,000; AID 588852;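 active means percent inhibition above its own plate's cutoff, namely the mean of that plate's compound wells plus 3 SD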;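 further: peak over basal fluorescence ratio during 140 s after agonist addition; 0% = ACh EC80 plus DMSO and 100% = DMSO alone without agonist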
Target sequence (P11229 whole entry, looked up): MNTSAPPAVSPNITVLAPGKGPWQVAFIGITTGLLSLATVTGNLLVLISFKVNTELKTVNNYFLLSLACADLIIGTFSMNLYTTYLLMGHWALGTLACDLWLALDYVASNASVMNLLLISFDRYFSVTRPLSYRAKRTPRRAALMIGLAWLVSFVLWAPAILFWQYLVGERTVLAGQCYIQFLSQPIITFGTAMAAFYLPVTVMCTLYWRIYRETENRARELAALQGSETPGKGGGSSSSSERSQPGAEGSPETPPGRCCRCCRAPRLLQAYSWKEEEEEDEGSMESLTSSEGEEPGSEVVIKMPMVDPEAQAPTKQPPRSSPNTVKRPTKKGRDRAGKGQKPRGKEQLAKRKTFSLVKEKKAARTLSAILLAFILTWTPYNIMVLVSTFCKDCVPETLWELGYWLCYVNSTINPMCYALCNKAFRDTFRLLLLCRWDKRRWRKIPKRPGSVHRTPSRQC
M1 PAM parental = nonselective activator or artifact in parental CHO-K1 calcium assay. ATP EC20, Fluo-8 calcium fluorescence; 0% at ATP EC20, 100% at ATP max. activation, % at 3 µM. hit rate 0.02% among 360,000. AID 602247;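 active means activation above the run cutoff, the mean activation of all test compounds plus 3 SD, cut at about 40% in these data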;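 further: peak over basal fluorescence ratio in a 140 s read after ATP addition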
CHRM1 PAM = human CHRM1 positive allosteric modulation | hit rate 0.088% among 360,000 | activation, % at 3 µM | P11229 | CHO-K1 hM1, Fluo-8 calcium fluorescence, ACh EC20; 0% = ACh EC20, 100% = maximal ACh; in the data active means activation above about 19%, passing the limit was not always enough
CHRM1 agonist = agonists of human M1 muscarinic receptor; hit rate 0.33% among 360,000; AID 588814; activation, % at 3 µM; CHO-K1 hM1, Fluo-8 calcium fluorescence, agonist mode; 0% DMSO, 100% acetylcholine EC100;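 active means activation above the run's mean compound activation plus 3 SD, cut at about 16% in these data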;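 further: peak over basal fluorescence ratio within a 140 s kinetic read after compound addition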
CHO-K1 Ca antag = nonselective inhibitor or artifact in parental CHO-K1 cells | hit rate 0.6% among 360,000 | inhibition, % at 3 µM | ATP-induced calcium, Fluo-8 fluorescence;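 active means inhibition above a per-plate cutoff, the plate's mean sample inhibition plus 3 SD, cut at about 24% in these data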;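 further: 0% = DMSO plus EC80 ATP and 100% = DMSO alone without ATP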
Active calls of the source: *. This is a sample that favours compounds with a hit; in the whole collection about 2.3% have one here.

SMILES	M1 ag parental	M1 antag	M1 PAM parental	CHRM1 PAM	CHRM1 agonist	CHO-K1 Ca antag
O=C(c1ccc(Cl)cc1)C1CCCN(Cc2ccc(Oc3ncccn3)cc2)C1 (centres undefined)	1	62*	-7	-23	-5	-1
CCOc1cccc(C(=O)NC(=S)Nc2ccccc2)c1	0	-3	18	-4	-10	-7
CN1CCC=C(C(=O)N2c3ccccc3Sc3ccc(Cl)cc32)C1	1	101*	-20	-27	-8	12
N#Cc1cnn(CC2CCCCC2)c1N	0	1	-8	1	-4	30*
N#C/C(=C/c1ccc(N2CCOCC2)o1)c1nc2ccccc2[nH]1	19*	31	-10	-17	25*	15
Cc1ccc(NS(=O)(=O)c2cccc3nsnc23)cc1C	1	40*	-5	-26	-8	4
CC(C)CC(C(=O)Oc1ccc2c3c(c(=O)oc2c1)CCC3)N1C(=O)c2ccccc2C1=O (centres undefined)	0	-12	12	5	-1	-7
O=C(Nc1nnc(S(=O)(=O)N2CCCCC2)s1)c1cccc(Br)c1	2	-12	27	8	0	-6
COCC(=O)Nc1ccc2c(c1)[C@@H]1C[C@H](CC(=O)OC)O[C@@H](CO)[C@@H]1O2	0	19	-12	-10	-2	24*
O=C(Cc1ccccc1)Nc1scc(-c2ccccc2)c1C(=O)N1CCOCC1	1	-11	23	9	-1	-11
Cn1c(SCC(N)=O)nnc1-c1ccc(S(=O)(=O)N2CCCC2)cc1	1	-2	12	3	-7	-2
CC(=NNC(=S)N1CC2CCC(CC2)C1)c1ccncn1	0	-3	-4	5	-7	-1
Cc1ccc(S(=O)(=O)N2CCN(C(C)C(=O)Nc3ccccc3-c3ccccc3)CC2)cc1 (centres undefined)	0	10	17	-4	-4	6
CCN(C(=O)COC(=O)c1cccc(S(=O)(=O)N(C)C)c1)c1c(N)n(Cc2ccccc2)c(=O)[nH]c1=O	1	-9	14	6	-2	-14
C[N+]1(CC2COC3(CCCCC3)O2)CCCC1 (centres undefined)	0	13	1	-15	-8	-2
CCCNc1c(NS(=O)(=O)c2ccc(Cl)s2)c(=O)oc2ccccc12	0	2	-12	-1	-2	29*
Clc1ccc(-c2cnc3n2CCCCC3)cc1	4	41*	18	-22	-7	-17
Cc1ccc(S(=O)(=O)N2CCN(C(=O)N(c3ccccc3)c3ccccc3)CC2)cc1	0	5	0	-2	-4	-6
COc1ccc(NC(=O)c2cccc(N3C(=O)C4C5C=CC(C6CC56)C4C3=O)c2)c(OC)c1 (centres undefined)	18*	1	16	-4	5	-3
O=[N+]([O-])c1ccc(N2CCC(O)CC2)nc1	0	0	-16	15	1	29*
O=C(Nc1cccc([N+](=O)[O-])c1)c1cc2ccccc2cc1O	16*	22	4	-12	10	10
Cc1noc(C)c1C(=O)OC(C)C(=O)c1ccc(C(C)(C)C)cc1 (centres undefined)	0	-10	11	4	-4	-16
Cc1cccc(NC(=O)CSc2nc3ccccc3c3nc(CCc4c(C)n[nH]c4C)nn23)c1	5	51*	7	-14	-1	20
O=c1[nH]c(/C=C\c2cccc(F)c2)nc(O)c1[N+](=O)[O-]	1	-20	41*	8	4	-60
N#C/C(=C/c1ccc(N2CCCCC2)o1)C(=O)Nc1ccc2ccccc2c1	266*	87*	-13	-32	240*	85*
SMILES	M1 ag parental	M1 antag	M1 PAM parental	CHRM1 PAM	CHRM1 agonist	CHO-K1 Ca antag
CNC[C@H]1Oc2ccc(NC(=O)C3CCCCC3)cc2CC(=O)N([C@H](C)CO)C[C@@H]1C	0	-12	0	11	-3	-2
CCOC(=O)CC1C(=O)NCCN1c1nc2ccc(C)cn2c(=O)c1/C=C1\SC(=S)N(CC(C)C)C1=O (centres undefined)	5	2	10	-4	5	-7
O=C(CC1C[C@H](C(=O)N2CCCCC2)[C@@]2(CCc3ccccc3)c3[nH]c4ccccc4c3CCN2C1=O)NCCc1ccccn1 (some centres undefined)	1	-15	18	12	-6	-4
O=C1Nc2ccc(Cl)cc2C(=O)C1(F)c1ccccc1 (centres undefined)	17*	-1	15	4	-3	1
COc1cc(CN2CCC(Cc3ccccc3)CC2)c([N+](=O)[O-])cc1OC	0	-17	15	8	-3	-18
NC(=O)C1CCN(c2ccc(S(=O)(=O)N3CCC(Cc4ccccc4)CC3)cn2)CC1	19*	-4	8	7	-1	5
O=C(Nc1nnc(-c2cccs2)o1)c1cccc(C(F)(F)F)c1	32*	-4	17	-8	41*	5
CCC(C)[C@@H](NC(=O)OC(C)(C)C)c1nnc(S(=O)(=O)Cc2cccc(C)c2)o1 (some centres undefined)	0	4	-10	7	-4	26*
Cn1c(=O)c2c([nH]c(=O)n2C)n(Cc2ccccc2)c1=O	0	-7	-14	15	2	8
Nc1nonc1-n1nnc(C(=O)N/N=C/c2cccs2)c1-c1ccc2c(c1)OCO2	42*	-7	20	9	43*	-31
Cc1ccc(CNC(=O)[C@H]2O[C@@H](n3cnc4c(N)ncnc43)[C@H](O)[C@@H]2O)o1	0	-20	-2	2	-3	1
CC1(C)Cc2cccc(OCC(=O)NCc3ccccc3F)c2O1	1	29*	-13	-12	-3	-13
COc1ccc(-c2c[n+](CC(=O)N3c4ccccc4Sc4ccccc43)c3n2CCC3)cc1	0	86*	13	-27	-8	-12
Cc1[nH]nc(-c2ccc(OCc3cnn(-c4ccccc4)c3)cc2O)c1Oc1ccc(F)cc1	0	-9	17	6	-1	-15
CC(=O)Nc1ccc(S(=O)(=O)N2CCN(CC(O)COc3ccc4ccccc4c3)CC2)cc1 (centres undefined)	12	34*	-9	-21	0	5
Cc1nc2ccc(NC(=S)NC(C)C)cc2nc1C	0	-4	8	5	-7	-3
Cc1cccc(C)c1NC(=O)CN(C)C(=O)COc1cccc2c1OC(C)(C)C2	0	-9	1	5	-2	-3
CCOC(=O)N1CCN(C(=O)c2c[nH]c3ccc(S(=O)(=O)N(C)c4cccc(C)c4)cc3c2=O)CC1	0	-10	1	3	4	-7
Cc1ccc(C(C(=O)NC2CCCCC2)N(Cc2ccccc2)C(=O)Cc2c[nH]c3ccccc23)o1 (centres undefined)	19*	8	19	-7	-6	5
